PubChem BioAssay AID2018 (Sanford-Burnham Center for Chemical Genomics, 2009)
In all, about 1,200 compounds went through this assay and about 600 (50%) were called active. Rule as the data show it: active = inhibition above about 42%; inactive = the rest. So high a share suggests a set chosen from earlier hits. The list shows a part of the results. Measured potencies and affinities stand elsewhere.

What follows are compounds tested against SUMO-conjugating enzyme UBC9 (Homo sapiens) (UniProt P63279) (assay: blockers of UBC9-mediated SUMO conjugation – biochemical, AlphaScreen, SUMOylation inhibitor project, confirmation (AID 2018)). Settings: AlphaScreen in vitro SUMOylation assay; at 35 µM; active compounds read high.
Sequence of SUMO-conjugating enzyme UBC9 (Homo sapiens) (P63279 whole entry, looked up): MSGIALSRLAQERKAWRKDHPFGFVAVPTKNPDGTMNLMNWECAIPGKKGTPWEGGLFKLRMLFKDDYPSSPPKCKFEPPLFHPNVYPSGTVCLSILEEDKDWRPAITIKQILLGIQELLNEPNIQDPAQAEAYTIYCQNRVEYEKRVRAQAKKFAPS

Compound | inhibition
CN(C)c1cc(N/N=C/c2ccccc2C(F)(F)F)nc(N(C)C)n1 | 72.9% (active)
C[C@@H]1CN=C2N(CCNC(=O)CCC3CCCCC3)[C@H](Cc3ccc(O)cc3)CN21 | 6% (inactive)
Oc1ccc2ccccc2c1C=NCc1ccccc1 | 38.6% (inactive)
Cc1ccc(N2CCN(Cc3ccccc3)CC2=O)c(C)c1 | 18.7% (inactive)
CC(C)Cn1c(N)c(C(=O)NCC2CCCO2)c2nc3ccccc3nc21 (stereo not drawn) | 0% (inactive)
COCCn1nnnc1C(c1cc2ccc(OC)cc2[nH]c1=O)N1CCc2ccccc2C1 (stereo not drawn) | 4.8% (inactive)
O=S(=O)(c1ccc2nc(-c3ccco3)c(-c3ccco3)nc2c1)N1CCOCC1 | 52% (active)
O=C1N=c2ccccc2=C1c1c(O)n(-c2cccc(F)c2)[nH]c1=O | 12% (inactive)
Nc1ccc(-c2nc3ccc(N)cc3[nH]2)cc1 | -8.6% (inactive)
COc1cc2c(cc1OC)C(C)=NC1(CCCCC1)C2 | -0.1% (inactive)
Cc1cc(=O)n2[nH]c(N)c(N=Nc3ccccc3)c2n1 | 23.6% (inactive)
NC(=O)N/N=C/c1ccc2cccc(OCc3ccccc3)c2n1 | 31.5% (inactive)
CC(C)(C)c1cc[n+](C2=C([O-])c3ccccc3C(=O)/C2=N\S(=O)(=O)c2cccs2)cc1 | 90.8% (active)
COc1ccc(/C=C/c2cc(C(=O)O)c3ccccc3n2)cc1 | 21.4% (inactive)
Cc1cc(=O)[nH]c(SCC(=O)c2ccc(O)c(O)c2)n1 | 55.2% (active)
N#CCCN(Cc1cccnc1)C(=S)NC1CC2C=CC1C2 (stereo not drawn) | -4.1% (inactive)
[O-]/C(=C(\C(=S)Nc1cccc2ccccc12)[n+]1cccc(CO)c1)c1ccc(Cl)s1 | 31.7% (inactive)
Cc1cc(N2C(=O)c3ccc(C(=O)Nc4ccc(O)cc4C(=O)O)cc3C2=O)no1 | 39.8% (inactive)
CC1(OC(=O)c2cccs2)C(=O)C=C2C=C3CCCN3C=C2C1=O (stereo not drawn) | 83.7% (active)
COc1cccc(/C=N/NC(=O)C(=O)N/N=C/c2cccc(OC)c2O)c1O | 98.6% (active)
O=C(O)/C=C/C(=O)Nc1ccc2c(c1)NC(=O)CO2 | 13.1% (inactive)
CC(=O)Oc1ccc2cc(-c3nc4ccccc4n3C)c(=O)oc2c1 | -26.3% (inactive)
Cc1c(C(=O)c2ccc(F)cc2F)c2ccccn2c1CCC#N | 15.4% (inactive)
S=c1[nH]nc(-c2ccco2)n1/N=C/C=C/c1ccco1 | 25.8% (inactive)
COc1ccc2c(c1)C(C)=CC(C)(C)N2C(=O)Nc1ccccc1 | 38.7% (inactive)

Compound | inhibition
COc1ccc(C(=O)Nc2nc3c(s2)Cc2cc(OC)ccc2-3)cc1 | 59.7% (active)
S=C(Nc1ccc2nsnc2c1)N1CCCCC1 | 18.3% (inactive)
Cc1ccc(C)c(-c2nc3ccc(N)cc3[nH]2)c1 | 8.5% (inactive)
CC1(C)Nc2ccc(O)cc2-c2c1ssc2=S | 59.8% (active)
Oc1ccc(NCc2ccc(OCc3ccccc3)cc2)cc1 | 61.8% (active)
COc1ccc(C(=O)N2CCC(O)(c3ccc(F)cc3)CC2)cc1OC | -18.3% (inactive)
Cc1oc2c(c(C)cc3oc(=O)c(CC(=O)N[C@H](C(=O)O)C(C)C)c(C)c32)c1C | 10.7% (inactive)
Oc1ccc(N=Cc2ccc(-c3cccs3)s2)cc1 | 52.6% (active)
CC1CCN(Cc2cc(=O)oc3cc(O)c(Cl)cc23)CC1 | -10.6% (inactive)
Oc1ccc(N=Cc2ccc(OCc3ccccc3)cc2)cc1 | 25.2% (inactive)
O=[N+]([O-])c1cc(C=Nc2cccc3c(O)cccc23)ccc1Cl | 33.8% (inactive)
O=c1oc2cc(O)ccc2cc1-c1ccc(F)cc1 | 15.5% (inactive)
O=c1c2ccccc2nc(/C=C/c2cccnc2)n1Cc1ccccc1 | 98.2% (active)
O=C1C=C(O)c2c(O)cccc2C1=O | 43.1% (active)
N#Cc1c(N(CCO)CCO)nc(N)c2c(N)nc3c(c12)CC(=O)N3CC1CCCO1 (stereo not drawn) | 26% (inactive)
COc1ccc2nc3ccccc3nc2c1N | 66.5% (active)
CC(Nc1cccc2ccccc12)C(=O)N/N=C/c1ccccn1 (stereo not drawn) | -4.4% (inactive)
N#CC1=C(N)N2C(=C(C#N)C1c1ccc(Br)cc1)Nc1ccccc12 (stereo not drawn) | 20.4% (inactive)
COc1ccc2c(c1)-c1nc(/N=C/c3cccc(OC)c3O)sc1CC2 | 28.4% (inactive)
O=C(COc1ccc2oc(-c3ccco3)cc(=O)c2c1)N1CCCCC1 | -2.7% (inactive)
COc1ccc2c(c1)c(=O)oc1c(C)c(OCc3ccc(C(=O)O)cc3)ccc12 | 65.5% (active)
CN(Cc1ccco1)C(=O)c1cc2c(s1)-c1ccc(Cl)cc1S(=O)(=O)C2 | 11.3% (inactive)
Cc1c(C(=O)c2ccc(Cl)cc2[N+](=O)[O-])c2ccccn2c1CCC#N | 17.8% (inactive)
Fc1ccc(NC(=S)Nc2cccc3cnccc23)cc1 | 9.9% (inactive)
O=C(c1cccc2cccc(O)c12)N1CCCCC1 | 14.8% (inactive)

Compound | inhibition
Cc1ccc(-n2nc(C)c3c2OC(N)=C(C#N)C3c2ccoc2)cc1 (stereo not drawn) | 69% (active)
O=c1[nH]c(Nc2ccccc2)cc2ccccc12 | 102% (active)
Cc1ccc(S(=O)(=O)NNC(=O)Nc2cccc3ccccc23)cc1 | 9.6% (inactive)
COc1cc2c(C#N)c(N3CCN(c4ccccc4OC)CC3)nc(N)c2c(N)n1 | 19.7% (inactive)
Cc1oc2c(c(C)cc3oc(=O)c(CC(=O)NCC(=O)NCC(=O)NCC(C)O)c(C)c32)c1C (stereo not drawn) | -15.6% (inactive)
Cc1ccc(NC2=CC(=O)C(=O)c3ccccc32)cc1 | 100% (active)
COCCN(CCOC)S(=O)(=O)c1ccc(C(=O)Nc2nc3c(s2)CCc2ccccc2-3)cc1 | 30.1% (inactive)
Cc1c(O)ccc2c(CC(=O)N[C@@H](Cc3ccc(O)cc3)C(=O)O)cc(=O)oc12 | 16.9% (inactive)
CCOC(=O)c1c(C)oc2c1c(C=NCCO)c(O)c1ccccc12 | 99.7% (active)
COC(=O)Cn1c2ccc(C)cc2c2nc(C)sc21 | 30.1% (inactive)
O=C(Cc1cccs1)N/N=C/C=C\c1ccco1 | 26% (inactive)
Cc1ccc2[nH]c3c(c2c1)CN(C(=O)CN1CCN(c2cccc(C)c2C)CC1)CC3 | 41.7% (inactive)
Cc1ccc(C)c(S(=O)(=O)c2c(N)n(/N=C/c3ccco3)c3nc4ccccc4nc23)c1 | 23% (inactive)
FC(F)(F)c1ccccc1NC(=S)Nc1cccc2cnccc12 | 18.9% (inactive)
CCOC(=O)N1CCN(C2=C(NS(=O)(=O)c3ccc(C)cc3)C(=O)c3ccccc3C2=O)CC1 | 85.2% (active)
S=c1[nH]nc(-c2cc(-c3ccco3)[nH]n2)n1-c1cccc2ccccc12 | 46.9% (active)
COc1cc(=O)n(C)c2c(OCC3OC(C)(C)OC3(C)C)cccc12 (stereo not drawn) | 11.2% (inactive)
Cn1nccc1NC(=O)Nc1cccc(Br)c1 | -0.2% (inactive)
Cc1ccc(N2CSC3=C(C#N)C(c4cccs4)CC(=O)N3C2)cc1 (stereo not drawn) | 38.3% (inactive)
CN(C)c1cc(Nc2cccc(O)c2)c([N+](=O)[O-])c2nonc12 | 43.3% (active)
Cc1cccc(S(=O)(=O)C(C#N)c2nc3ccccc3nc2N2CCCC2)c1 (stereo not drawn) | 28.3% (inactive)
CC(C)NC(=S)Nc1cccc2cnccc12 | -0.7% (inactive)
N#Cc1c(N)nc2c(c1-c1ccc3c(c1)OCO3)CCc1ccccc1-2 | -58.5% (inactive)
CC(C)Cn1c(N)c(C(=O)NCc2cccs2)c2nc3ccccc3nc21 | -100% (inactive)
Cc1ccc(-c2[nH]ncc2/C=N/n2c(C)nc3ccccc3c2=O)cc1 | 66.8% (active)

Compound | inhibition
O=C(NCc1ccco1)Nc1ccc2snnc2c1 | 11% (inactive)
Nc1ccc2oc(-c3cccs3)nc2c1 | -13.9% (inactive)
O=[N+]([O-])c1c(NCCCO)cc(Sc2nc3ccccc3s2)c2nonc12 | 37.6% (inactive)
CC1=NN(c2ccccc2)C(=O)/C1=C\c1cn(CCC#N)nc1-c1ccc(Cl)cc1 | 60.8% (active)
C[n+]1cccc2cccc([O-])c21 | 101% (active)
O=C(O)/C=C\c1cn(-c2ccccc2)nc1-c1cc2ccccc2o1 | 27.9% (inactive)
COc1ccc(S(=O)(=O)/N=C2/NC(=O)/C(=C\c3ccco3)S2)cc1 | 40.6% (inactive)
CCOc1cc(/C=C2\C(=O)N(c3ccc(C(N)=O)cc3)N=C2C)ccc1OC(=O)c1cccs1 | 81.1% (active)
Cc1ccc(NC(=O)Nc2ccno2)cc1 | -5.1% (inactive)
COC1=C(Nc2ccc(O)cc2)C(=O)c2ccccc2C1=O | 74.4% (active)
CN(C)CCCn1c(N)c(C#N)c2nc3ccccc3nc21 | 38.6% (inactive)
CCCCCC(=O)Nc1ccc(-c2cn3cccnc3n2)cc1 | 10.6% (inactive)
CN(CCO)c1nc(N)c2c(N)nc3c(c2c1C#N)CC(=O)N3C1CCCC1 | 29.5% (inactive)
CN(C)/C=N/c1nc2nccc(-c3cccc(Cl)c3)n2n1 | -11.7% (inactive)
Cc1cc2c(NC(=O)Nc3ccc(C(C)(C)C)cc3)cccc2nn1 | 15.3% (inactive)
O=c1oc(-c2cccs2)nc2sc3c(c12)CCC3 | -2.8% (inactive)
COC12NC(=O)N(C)C1(OC)C(=O)N(C)C(=O)N2C (stereo not drawn) | -6.8% (inactive)
COc1ccc(OC)c(S(=O)(=O)NCCc2cn3ccsc3n2)c1 | 44.5% (active)
Cc1c(C(=O)O)c(C(=O)O)nc2ccc(N3CCOCC3)cc12 | -17.6% (inactive)
N#Cc1c(-c2cccc(Br)c2)cc(-c2ccco2)[nH]c1=O | 54% (active)
CCN(CC)S(=O)(=O)c1cc(C)ccc1SC | -1% (inactive)
Cc1cccc(S(=O)(=O)C(C#N)c2nc3ccccc3nc2N2CC(C)OC(C)C2)c1 (stereo not drawn) | 3.9% (inactive)
O=C(Nc1ccc2nc(-c3ccco3)c(-c3ccco3)nc2c1)N1CCN(c2ccccn2)CC1 | 76.6% (active)
